Source: the supplement of paper PMC6555819

Columns and labels:
Experiment in all cases: PBM binding z-score (relative to random genomic background probes); higher = stronger binding; sequences stand for … in GC…GCGATTGACAGCGTAGAATGAAGG
[1] = system: FXR:RXRa (NR concentration 270 nM, RXRa partner concentration 90 nM)
Summary of the method: (§1)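 Custom Agilent 4×180K protein-binding microarrays carried double-stranded probes. Their 34-nt variable regions held direct-repeat seeds, single-nucleotide variants, half-site ablations and random human genomic background sequences. Arrays were incubated 1 h with ligand-free nuclear receptor dimers in PBS pH 7.4, 2% milk, 0.02% Triton X-100, 1 mM DTT, 0.2 mg/mL BSA and 0.4 mg/ml salmon testes DNA. Antibodies against each partner (one per run) detected binding, and scanned fluorescence was regression-normalized. Binding z-scores use random background probes as reference.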

[2] = system: LXRa:RXRa (NR concentration 270 nM, RXRa partner concentration 90 nM)
Summary of the method: as §1

[3] = system: LXRa homodimer (NR concentration 270 nM)
Summary of the method: as §1

[4] = system: LXRb:RXRa (NR concentration 270 nM, RXRa partner concentration 90 nM)
Summary of the method: as §1

[5] = system: LXRb homodimer (NR concentration 270 nM)
Summary of the method: as §1

[6] = system: PPARa:RXRa (NR concentration 270 nM, RXRa partner concentration 90 nM)
Summary of the method: as §1

[7] = system: PPARg:RXRa (NR concentration 180 nM, RXRa partner concentration 90 nM)
Summary of the method: as §1

[8] = system: PPARg:RXRa 270nM:90nM, anti-RXR (NR concentration 270 nM, RXRa partner concentration 90 nM)
Summary of the method: as §1

[9] = system: PPARg:RXRa 30nM:10nM, anti-RXR (NR concentration 30 nM, RXRa partner concentration 10 nM)
Summary of the method: as §1

[10] = system: PPARg:RXRa 90nM:30nM, anti-RXR (NR concentration 90 nM, RXRa partner concentration 30 nM)
Summary of the method: as §1

[11] = system: PPARg:RXRa DBDmut IVT, anti-RXR (DBD mutation: RXRa K156A/R161A, NR concentration 270 nM, RXRa partner concentration 90 nM)
Summary of the method: as §1

[12] = system: PPARg:RXRa IVT, anti-PPARg (NR concentration 270 nM, RXRa partner concentration 90 nM)
Summary of the method: as §1

[13] = system: PPARg DBDmut:RXRa IVT, anti-PPARg (DBD mutation: PPARg1 K132A/R137A, NR concentration 270 nM, RXRa partner concentration 90 nM)
Summary of the method: as §1

[14] = system: PPARg DBDmut IVT, anti-PPARg (DBD mutation: PPARg1 K132A/R137A, NR concentration 270 nM)
Summary of the method: as §1

[15] = system: PPARg homodimer (NR concentration 180 nM)
Summary of the method: as §1

[16] = system: PXR:RXRa (NR concentration 270 nM, RXRa partner concentration 90 nM)
Summary of the method: as §1

[17] = system: PXR homodimer (NR concentration 270 nM)
Summary of the method: as §1

[18] = system: RARa:RXR (NR concentration 270 nM, RXRa partner concentration 90 nM)
Summary of the method: as §1

[19] = system: RARa homodimer (NR concentration 270 nM)
Summary of the method: as §1

[20] = system: RARb:RXRa (NR concentration 270 nM, RXRa partner concentration 90 nM)
Summary of the method: as §1

Sequence	PBM binding z-score [1]	PBM binding z-score [2]	PBM binding z-score [3]	PBM binding z-score [4]	PBM binding z-score [5]	PBM binding z-score [6]	PBM binding z-score [7]	PBM binding z-score [8]	PBM binding z-score [9]	PBM binding z-score [10]	PBM binding z-score [11]	PBM binding z-score [12]	PBM binding z-score [13]	PBM binding z-score [14]	PBM binding z-score [15]	PBM binding z-score [16]	PBM binding z-score [17]	PBM binding z-score [18]	PBM binding z-score [19]	PBM binding z-score [20]
CCTTACTGGTCAAGGTTATAGCACGGGTGGTACG	0.733	0.968	0.49	0.767	0.339	1.43	0.792	1.03	0.301	0.959	0.149	0.857	0.06	0.0641	1.25	1.12	0.519	1.01	0.942	2.02
CAAACTAGGTGACGAAAGGTCAAAGTCGAATGAC	5.48	6.5	5.58	5.5	2.04	6.16	8.73	7.47	4.53	7.2	8.02	7.93	1.7	2.14	4.87	5.93	1.38	6.62	1.88	4.82
CCTAGTTGGTCAGGCGGTCACACACCGGATATGA	0.554	0.309	0.525	0.155	0.122	0.32	0.706	0.973	-0.186	0.129	0.37	0.945	-0.344	-0.024	0.926	0.0317	0.384	-0.0122	0.796	1.75
ATCGATAGGTCGAAGGTGAGTATACCCACCCGAA	0.952	0.85	-0.301	0.557	-0.268	2.9	4.53	5.41	3.58	5.43	-0.27	1.54	0.544	-0.0222	0.323	0.78	0.0246	2.02	-0.0833	1.76
AGTCTAAGTTCACTAGGTAACGTAAGATTCAGCT	2.84	3.02	0.822	1.84	0.221	3.63	2.98	3.85	1.57	3.02	2.75	3.66	0.895	1.1	1.24	3.63	4.11	1.93	0.914	3.58
CGTCAAAGTTCAAGGTATCGTAACAGAAAGCAGC	5.48	5.39	2.28	3.16	1.03	4.38	3.83	4.59	1.75	3.38	0.378	1.35	-0.37	0.459	2.03	3.81	1.91	3.09	1.17	4.93
GCTGCTAGGTCAAGTGATGGTCAGCTAAAGCTCG	4.09	3.01	0.152	1.9	-0.0819	3.57	2.46	3.13	0.591	2.12	4.64	4.05	0.0181	-0.582	1.55	1.43	-0.69	2.5	-0.171	4.11
GGTGCTAGGTCAGGTTGGTCAGCTAACGGGTACG	1.56	1.33	0.61	1.09	0.134	1.71	1	1.8	0.315	1.35	2.64	3.08	-0.502	-0.0479	1.8	0.63	0.481	1.2	1.12	3.56
TCTGCTAGGTCAACGGTGGTCAGCTAATCTGCTA	3.59	2.75	-0.0402	1.6	-0.0139	3.54	3.35	3.81	2.45	3.42	4.54	4.36	-0.104	-0.365	1.38	1.99	-0.742	2.38	-0.57	4.05
CGTCCAAGGTCAGAGAGGTCAGTTAATGCCGAGT	6.19	5.39	3.93	4.99	0.784	4.72	3.34	4.09	0.894	2.9	3.01	3.3	0.545	0.19	6.18	6.24	12.6	5.94	3.51	5.22
ATACCAAGGTGATCGAGAGGTCGTTGATACTAAC	1.97	1.51	0.71	1.37	0.0291	1.72	0.979	1	0.238	0.545	0.406	1.39	0.441	0.884	1.08	2.91	1.12	2.04	0.692	1.56
ACAGACAGGTGATGAAAGTAACTCAGGCTATCAT	-0.313	-0.244	-0.212	-0.34	-0.446	-0.12	0.596	-0.0784	-0.0592	-0.305	-0.123	0.107	0.648	-0.00926	-0.948	-0.313	0.153	-0.63	-0.762	0.0648
ATATGTAGGTTATCGGGTCATTCCGTTTGCGCAT	3.08	3.17	1.85	3.11	0.638	4.81	6.78	5.92	3.37	5.6	7.56	7.62	4.25	2.25	2.58	3.12	1.27	3.83	0.962	2.65
TAGCCTAGGTCATTGGGCCAGTATTGTACGCATC	4.48	3.6	0.903	2.28	0.642	3.66	3.19	3.33	1.04	2.35	2.88	3.82	0.545	-0.273	1.88	1.57	-0.247	2.41	-0.7	3.58
CCTGCTAGGTCTTGGTCAGCTAATCTACAGTATG	-0.4	-0.437	-0.451	-0.509	-0.639	-0.469	-0.371	-0.599	-0.683	-0.872	0.846	-0.117	-0.408	-1.03	-0.24	-0.552	-0.561	-0.0179	-1.02	0.537
ATATGTAGGTTAGCTGGGGTCATTGAGACTAGGC	4.97	5.62	2.48	4.62	1.35	5.24	5.52	5.03	2.46	4.26	6.54	6.07	2.23	1.29	2.75	6.11	3.42	5.49	0.751	2.9
CGAACTAGGTCATGGACAGTGAATCTCCGCACGC	3.63	2.28	0.076	1.46	-0.358	4.61	7.41	6.4	3.88	6.02	8.13	8.2	2.01	1.53	1.69	1.36	-0.279	2.43	0.353	3.61
TCTTGTAGTTCAAGCAGGTTAAGAAAGCCTGAGT	1.59	1.72	0.316	1.5	-0.0715	2.02	-0.535	1.65	2.53	1.94	1.37	0.625	-0.45	-0.0561	0.815	2.26	1.78	1.59	0.00762	2.3
CAAACTAGGTCACCGGAAGGTGAAAGTCCGCATG	4.95	3.97	0.466	3.14	0.0268	5.42	9.29	7.34	5.78	7.31	8.74	8.89	2.99	0.925	4.64	2.98	0.142	4.74	0.555	4.54
CGAACTAGGTCAGAACAGGACAGTGATGGATGAT	1.29	0.678	0.233	0.327	-0.482	2.91	5.11	4.36	2	3.37	6.82	7.04	3.7	2.44	1.38	0.583	0.0168	1.39	0.336	2.66
TCTCGGAGGACACGAACGGTCAGAGCTCGACATC	0.632	0.398	0.0467	-0.277	-0.841	0.0396	0.0784	0.624	1.74	0.89	1.13	-0.161	-0.337	-0.995	-0.693	-0.215	-0.654	-0.0917	-0.739	2.1
TCTATTAGTTTATTAGGGCAACCGAAACAGCGGA	1.14	0.997	1.69	1.25	2.21	2.4	1.56	3.07	3.87	3.33	4.65	4.46	2.16	2.42	1.44	1.07	1.21	0.944	1.74	1.57
TCATATAGGTAAAGGTGAAACTCGAACGATATGA	0.837	1.52	-0.0632	1.7	-0.204	3.58	4.46	4.88	4.59	5.12	4.08	4.59	1.59	2.12	1.36	1.13	-0.357	1.76	0.238	2.05
CCTACTGGGCCACGAAAGGTCATTGGTTCAGTGA	3.88	5.26	5.57	4.37	0.215	4.79	4.66	4.86	2.43	4.48	5.54	5.88	-0.165	-0.319	3.95	5.47	3.04	5.74	0.693	3.96
CGTCCACGGTCAAAGGTCAGTGAAGAGATGACGG	5.45	4.83	1.87	3.7	-0.0177	5.49	7.71	7.46	5.82	7.93	1.1	3.94	-0.461	-0.195	6.23	4.9	0.288	7.25	2.09	5.01
ATACCAAGGTGATCGTGAGGTCGTAGATACTAAC	1.57	1.07	0.236	0.929	-0.173	1.73	0.732	0.484	-0.23	-0.092	0.0521	1.54	0.536	0.745	0.811	2.2	0.811	2.21	0.262	1.33
